Source: PubChem BioAssay (National Center for Advancing Translational Sciences (NCATS))
In the library only some 10% were active in any assay of this set; here they are far more common.
G9a inh: G9a (human) methyltransferase inhibition. hit rate 8.8% among 350,000. Potency, µM (series often up to 102 µM), usual class: inhibitors. G9a H3K9 monomethylation, AlphaScreen, 2 h; also: nearly all actives have a fitted effect of over 75% in size
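Quantitative HTS format: methyltransferase activity on a biotin-tagged H3K9 peptide is measured by AlphaScreen, using a rabbit anti-monomethyl-H3K9 antibody with streptavidin donor and anti-IgG acceptor beads. Final levels are 20 nM enzyme, 500 nM peptide, 20 uM SAM; 2 h RT.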
JMJD2A Tudor: inhibitors of human JMJD2A Tudor domain. hit rate 4.4% among 390,000. AlphaScreen JMJD2A-Tudor / H3K4me3 peptide binding. Potency, µM (highest dose often 114 µM), hits mostly inhibitors. AID 504339. O75164; also: nearly all actives have a fitted effect of over 50% in size
BAZ2B block: blocks human BAZ2B; Q9UIF8; AlphaScreen BAZ2B-H3K14Ac peptide displacement; Potency, µM (doses to about 114 µM), most hits filed as inhibitors; hit rate 4.4% among 360,000; AID 504333; also: nearly all actives have a fitted effect of over 60% in size
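Inhibition is scored as reduced AlphaScreen emission. The BAZ2B/b-H3(5-23)K14Ac complex (50 nM each) in PBS pH 7.4, 0.01% Tween-20 meets compound (up to 110 uM) for 30 min at RT before bead addition.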
GLS inh: inhibitors of human glutaminase (GLS); GLS enzymatic activity, qHTS titration; AID 624170; hit rate 0.21% among 410,000; Potency, µM (highest dose often 45.5 µM), most hits filed as inhibitors
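Human kidney-isoform GLS in 45 mM KH2PO4 pH 8.2, 0.02% Tween-20, with compound, started with 1mM L-Glutamine (added stock). Glutamate oxidase/HRP/Amplex red coupled fluorescence read at start and after 30 min at RT.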
HP1b chromo inh: HP1-beta chromodomain-methylated histone interaction inhibition | P83916 | AlphaScreen HP1-beta / biotin-H3K9me3 peptide binding | Potency, µM (highest dose often 114 µM), most hits filed as inhibitors | hit rate 0.56% among 390,000 | AID 540317; also: nearly all actives have a fitted effect of over 70% in size
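AlphaScreen: HP1-beta (50 nM) preformed 30 min with biotin-H3(1-18)K9me3 peptide (50 nM) in PBS pH 7.4, 0.01% Tween-20. Compound added for 30 min at RT, then streptavidin donor/nickel chelate acceptor beads (10 ug/mL) for 30 min.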
L3MBTL1 inh: blocks human L3MBTL1; Q9Y468; AlphaScreen L3MBTL1–H3K9me1 peptide binding; Potency, µM (top dose mostly 57.1 µM), actives largely listed as inhibitors; hit rate 0.66% among 230,000; AID 485360; also: nearly all actives have a fitted effect of over 60% in size
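AlphaScreen assay: L3MBTL1 (50 nM final) was preincubated 30 min at room temperature with biotinylated H3(1-15)K9me1 peptide (75 nM final), then 30 min with library compounds; streptavidin donor and nickel chelate acceptor beads (10 ug/mL final) added, 30 min dark.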
Large screens that a line does not name were inactive. Calls follow the shape of the dose curve; as a rule, active = well fitted curve in the direction sought with a large enough effect; inconclusive = small, poorly fitted or top-dose-only effect, or another doubt; inactive = no such curve, though single readings can be large; an effect the other way counts as inactive or inconclusive.

O=C(Nc1nnc(-c2ccncc2)o1)c1ccc2ccccc2c1	BAZ2B block 79µM (no result: L3MBTL1 inh)
NC1=NC(=O)/C(=C/c2cn(Cc3ccccc3)c3ccccc23)S1	G9a inh 50µM, BAZ2B block inconclusive
NS(=O)(=O)c1ccc(CNC(=O)c2csc3c2CCCC3)cc1	G9a inh 20µM
O=[N+]([O-])c1c(NCCO)cc(N2CCCCCC2)c2nonc12	none
Cc1ccc(/C=N/n2cnc3sc(C)c(C)c3c2=O)o1	none
COc1ccc(OC)c(NC(=O)NCCc2c[nH]c3ccccc23)c1	G9a inh 79.4µM, BAZ2B block inconclusive (no result: L3MBTL1 inh)
Cc1cc(C)cc(NC(=O)COc2coc(CN3CCc4ccccc43)cc2=O)c1	G9a inh 50µM, BAZ2B block inconclusive
CC(C)(C)CC(=O)Nc1nnc(C(F)(F)F)s1	none
O=C(CCS(=O)(=O)c1ccccc1)Nc1nc(-c2cccs2)cs1	G9a inh 50µM
CCOc1cccc(C(=O)N(Cc2ccc(CC)cc2)C2CCS(=O)(=O)C2)c1 (stereo unspecified)	none (no result: L3MBTL1 inh)
O=C(C1CCCN(S(=O)(=O)c2ccc(F)cc2)C1)N1CCOCC1 (stereo unspecified)	none (no result: G9a inh, BAZ2B block, L3MBTL1 inh)
Cc1nc2cc(NCc3ccc(Cl)cc3)ccc2n1C	JMJD2A Tudor inconclusive (no result: G9a inh)
Nc1nccc(/C=C/c2c(Cl)cccc2Cl)n1	none
CCc1noc(C)c1C(=O)Nc1cc(S(=O)(=O)N2CCCCC2)ccc1N(C)C	G9a inh inconclusive
Cc1ccc(-c2nnc3sc(C4COc5ccccc5O4)nn23)cc1 (stereo unspecified)	none
Cc1ccc(-c2csc(NC(=O)c3cccc(N4C(=O)CCC4=O)c3)n2)o1	G9a inh 8.9µM, JMJD2A Tudor 79µM
COc1ccc(N2CCN(C3CCCN(Cc4ccc(F)cc4Cl)C3)CC2)cc1 (stereo unspecified)	G9a inh 71µM, JMJD2A Tudor inconclusive, BAZ2B block inconclusive
O=C(O)Cc1csc(NC(=O)CSc2cccc(C(=O)O)n2)n1	JMJD2A Tudor 89µM (no result: G9a inh, L3MBTL1 inh)
O=C1/C(=C/c2ccc(O)cc2)SC(=S)N1Cc1cccnc1	none
COc1ccc(NC(=O)CN(c2ccccc2OC)S(C)(=O)=O)c(OC)c1	none (no result: L3MBTL1 inh)
COc1cc(/C=N/NC(=O)c2cccc(S(=O)(=O)N3CCCC3)c2)cc(OC)c1O	G9a inh 14µM
COc1cc(/C=C2/SC(=NCc3ccccc3)N(Cc3ccccc3)C2=O)ccc1O	none (no result: L3MBTL1 inh)
COc1cc(/C=C2/SC(=S)N(CC(=O)O)C2=O)ccc1OC(=O)c1ccco1	G9a inh 45µM (no result: L3MBTL1 inh)
CSc1ccc(-c2nc(O)c3cnccn23)cc1	G9a inh 40µM
Cc1ccc2oc(=O)c3cnn(CC(=O)N4CCN(c5ccc(F)cc5)CC4)c3c2c1	none (no result: L3MBTL1 inh)
COc1ccc(-c2ccc(CCC(=O)O)n2CC(=O)Nc2cccc(Cl)c2C)cc1	G9a inh inconclusive, BAZ2B block inconclusive (no result: L3MBTL1 inh)
COc1ccc(CNc2nc(-c3ccccc3)nn2S(=O)(=O)c2ccccc2)cc1	none (no result: L3MBTL1 inh)
Cc1ccc(C)c2c1CCCC2=O	none (no result: G9a inh, JMJD2A Tudor, BAZ2B block, HP1b chromo inh, L3MBTL1 inh)
CC(=O)c1ccc(NC(=O)CSc2nnc(-c3ccncc3)n2-c2ccccc2)cc1	none (no result: L3MBTL1 inh)
